Data on 99 compounds can be found in PubChem BioAssay AID463173 (ICCB-Longwood Screening Facility, Harvard Medical School, 2010).

In all, about 52,000 compounds went through this assay and about 1,700 (3.3%) were called active. Cut-off read from the data, not from the text of the source: active = survival mostly below about 52% (no sharp cut-off); inactive = mostly above about 56%. What follows is part of a selection rich in actives, with near analogues and random picks from the rest.

The subject of the experiment is Wild type. The experiment can be described thus: S. aureus survival, RN4220 and DeltatarO strains – OD600, teichoic acid synthesis inhibitors, primary screen (AID 463173). Conditions: S. aureus RN4220 wild type/DeltatarO growth, OD600, 18 h, stronger effect = lower value, screened at 18.75 µg/mL (by protocol).
Consider `CCc1ccc(OC(C)C(=O)N2CCC(c3nc4ccccc4o3)CC2)cc1` (centres undefined), for which the survival was 92% (inactive).
Turning to `CCCCn1c(COc2cccc(OC)c2)nc2ccccc21`, the survival was 88% (inactive).
Take `COc1ccccc1CNC(=O)c1cc2c(-c3ccc(Cl)cc3)nn(C)c2s1`: the survival was 151% (inactive).
With `CCN(C(=O)c1cc2c(=O)n(CC)c3ccccc3c2s1)c1cccc(C(F)(F)F)c1` the figure was 89% (inactive); with `CCC(C(=O)NCc1ccccc1Cl)n1c(=O)c2cccn2c2ccccc21` (centres undefined), 76% (inactive).
Take `COc1ccc(Br)cc1S(=O)(=O)Nc1cc(-c2cn3ccccc3n2)ccc1C`: the survival was 63% (inactive).
For `Cc1cccc(Cn2c(CNC(=O)c3ccccc3)nc3ccccc32)c1`, the survival is 84% (inactive).
The figure for `COc1cccc(CNC(=O)c2cc(S(=O)(=O)N3CCCCCC3)cn2C)c1` is 85% (inactive).
With `O=C(Nc1ccc(Br)c2cccnc12)c1cccc2ccccc12`, the survival is 35% (inactive).
The figure for `Cc1c(C(=O)NCc2ccc(F)cc2)oc2ccc(S(=O)(=O)N3CCCCC3)cc12` is 84% (inactive); for `CCOC(=O)c1ccc(NC(=O)c2cnc3c(-c4ccc(F)cc4)c(C)nn3c2C)cc1` it is 120% (inactive); for `Cc1ccc(CCNC(=O)c2ccc3c(c2)N(Cc2cccc(F)c2)C(=O)c2ccccc2S3)cc1` it is 71% (inactive).
For `CSc1ncc(C(=O)NCc2ccc(C)cc2)c(C)n1`, the survival is 73% (inactive).
As for `CCOc1ccc(C2CC(=O)c3c([nH]c(C(=O)OC4CCCCCC4)c3C)C2)cc1` (centres undefined), the survival is 79% (inactive).
As for `COc1ccc(NC(=O)CN2C(=O)CC(c3ccc(C)c(C)c3)=Nc3ccccc32)cc1OC`, the survival was 76% (inactive).
`Cc1nnc(NC(=O)CSc2nccn2Cc2ccc(Cl)cc2)s1`: the survival is 118% (inactive).
With `CCCCc1ccc(Nc2ncnc3c2cnn3-c2ccc(C)cc2)cc1`, the survival is -1% (active).
The figure for `COC(=O)c1cc2occc2n1Cc1cccc(C)c1` is -1% (active); for `Cc1ccc(N2CC(NC(=O)/C=C\c3ccc4c(c3)OCO4)CC2=O)cc1C` (centres undefined) it is 130% (inactive); for `O=c1sc2ccccc2n1CCCOc1ccccc1` it is 116% (inactive).
As to `CCOC(=O)N1CCc2c(sc(NCc3cccc(F)c3)c2C(=O)Nc2ccc(OC)cc2OC)C1`, the survival is 68% (inactive).
For the compound `COc1ccc(NS(=O)(=O)c2ccc3nc(-c4ccccc4)[nH]c3c2)cc1`, the survival is 81% (inactive).
As to `CCOC(=O)c1c(C)[nH]c(C)c1S(=O)(=O)N(C)CC(=O)Nc1cc(Cl)ccc1OC`, the survival was 128% (inactive).
The figure for `Cc1cccc(-c2nc3c4ccccc4nc(NCc4ccccc4Cl)n3n2)c1` is 163% (inactive).
As to `CCOc1ccc(-n2c(C)nc3cc(C(=O)NCCC4=CCCCC4)ccc32)cc1`, the survival is -6% (active).
On to `CCOc1ccccc1NC(=O)c1ccc(F)c(S(=O)(=O)NCc2ccc3c(c2)OCO3)c1`, for which the survival is 63% (inactive).
For the compound `COc1ccccc1N1CCN(CC(O)COc2cc(C)cc(C)c2)CC1` (centres undefined), the survival was 82% (inactive).
For the compound `CCOC(=O)c1cnc2cc(C(F)(F)F)ccc2c1N1CCN(c2ccc(F)cc2)CC1`, the survival is 58% (inactive).
For the compound `Cc1ccc2cccc(NC(=O)c3cccc4c(Cl)cccc34)c2n1`, the survival was 69% (inactive).
The figure for `Cc1ccccc1C(=O)NC1CCN(CC(=O)NC(C)(C)C)CC1` is 100% (inactive); for `O=C1CC(c2ccccc2C(F)(F)F)c2c(c3ccccc3[nH]c2=O)O1` (centres undefined) it is 69% (inactive); for `CCc1ccc(N(CC(=O)NCC2CCCO2)S(C)(=O)=O)cc1` (centres undefined) it is 112% (inactive).
Regarding `O=c1cccc2n1CC1CC(C2)N(c2nc(N3CCCCC3)nc(N3CCCCC3)n2)C1` (centres undefined), the survival was 104% (inactive).
Consider `O=C(Cc1ccc(F)cc1)NCCc1csc(-c2cccc(F)c2)n1`, for which the survival was 69% (inactive).
Take `COc1ccccc1Nc1nc(-c2ccccc2F)nc2ccccc12`: the survival is 73% (inactive).
`Cc1noc(C)c1S(=O)(=O)NCCc1csc2nc(-c3ccc(Cl)cc3)nn12`: the survival was 72% (inactive).
For `O=C(Nc1cccc(OCc2cc(=O)n3ccccc3n2)c1)Nc1cccc(C(F)(F)F)c1`, the survival was -6% (active).
Regarding `COc1ccc(-c2nc3sc(CCNC(=O)C(=O)Nc4ccccc4C#N)c(C)n3n2)cc1`, the survival was 85% (inactive).
With `COc1cccc(NC(=O)N(Cc2c[nH]c3ccccc23)C2CCCCCC2)c1`, the survival was 63% (inactive).
In the case of `COC(=O)c1sccc1S(=O)(=O)N(CC(=O)NCc1ccc(C)cc1)c1ccc(C)c(C)c1`, the survival is 74% (inactive).
For `O=C(Nc1c(C(=O)N2CCOCC2)cnn1-c1ccccc1)c1ccccc1F`, the survival was 104% (inactive).
For the compound `CCN(C(=O)c1sc2cc(OC)ccc2c1Cl)c1ccccc1`, the survival was -9% (active).
`CCCC1=Nc2cc(C(=O)N3CCC(C)CC3)ccc2Sc2ccc(C)cc21`: the survival was 107% (inactive).
Turning to `COc1ccc(CNC(=O)Cn2c(SCC(=O)Nc3ccc(OC)cc3)nc3ccccc32)cc1`, the survival was 69% (inactive).
In the case of `CC(C)c1ccc(NC(=O)N2c3ccccc3Sc3ccccc32)cc1`, the survival was 5% (active).
Consider `CC(C)(C)c1ccc(C(=O)N2CCCC(c3nc4c(nnn4Cc4cccc(F)c4)c(=O)[nH]3)C2)cc1` (centres undefined), for which the survival is 17% (inactive).
With `Cc1cccc(NC(c2cccc(Cl)c2)c2ccc3cccnc3c2O)n1` (centres undefined) the figure was 4% (active).
For the compound `O=C(CSc1nc(-c2ccccc2)no1)N1CCN(c2ccc(F)cc2)CC1`, the survival was 91% (inactive).
Consider `CCOC(=O)c1c(-c2ccccc2)csc1NC(=O)c1nc(SCC)ncc1Cl`, for which the survival was 97% (inactive).
As to `O=C(O)c1ccc(-c2ccc(/C=N/N3C(=O)C4C(C3=O)C3C=CC4C34CC4)o2)cc1` (centres undefined), the survival is 110% (inactive).
In the case of `Cc1c(CNC(C)CCc2ccccc2)c(C(=O)O)c(C)n1Cc1ccc(F)cc1` (centres undefined), the survival was 93% (inactive).
Take `COc1ccc(S(=O)(=O)N(CC(=O)Nc2ccccc2Br)Cc2ccccc2)cc1`: the survival is 77% (inactive).
The figure for `Cc1ccc2nc(Cl)c3cc(C(=O)NCCCN(C)Cc4ccccc4)sc3c2c1` is -3% (active); for `COc1ccc(N2CCN(CCCNC(=O)c3cnn(-c4ccc(F)cc4)c3-n3cccc3)CC2)cc1` it is 77% (inactive); for `COc1ccc(Cl)cc1NC(=O)CN1C(=O)C(C)(C)c2cc(S(=O)(=O)N3CCCCC3)ccc21` it is 81% (inactive).
As for `O=C(Nc1c(C(=O)N2CCN(c3ccccc3)CC2)oc2ccccc12)c1ccc(Br)o1`, the survival was 81% (inactive).
In the case of `COc1ccc(CNC(=O)CCC2N=C3c4ccccc4N=C(SCc4ccccc4F)N3C2=O)cc1` (centres undefined), the survival was 10% (active).
Consider `O=C(NCC(c1cccs1)S(=O)(=O)c1cccs1)c1c(F)cccc1F` (centres undefined), for which the survival was 71% (inactive).
With `CCOCCCN(Cc1ccco1)C(=O)c1cc2c(s1)-c1c(C)cccc1OC2` the figure was 12% (active); with `CC(C)C(=O)Nc1cccc(-c2nc3ccccc3o2)c1`, 103% (inactive); with `CCCCCOc1ccccc1CN1C(=O)C(=O)c2cc(C)ccc21`, 105% (inactive).
With `Cc1cnc(=O)[nH]c1SCC(=O)Nc1nc2ccccc2s1`, the survival is 89% (inactive).
In the case of `CCn1c2c(c(=O)n3ncc(C(=O)Nc4ccc(OC(F)(F)F)cc4)c13)CN(Cc1ccc(OC)cc1)CC2`, the survival was 83% (inactive).
As to `O=C(Nc1ccc2oc(-c3cccnc3)nc2c1)c1ccc(-c2cccc(OC(F)(F)F)c2)o1`, the survival was 80% (inactive).
The figure for `CC1=C(C(=O)Nc2ccccc2)C(c2ccncc2)n2nc(SCc3ccccc3F)nc2N1` (centres undefined) is 106% (inactive); for `Cc1cc(C)cc(OC(C)C(=O)Nc2nonc2-c2ccc(Br)cc2)c1` (centres undefined) it is 17% (active); for `CCN(CC)C(=O)CSc1nc2cc3c(cc2c(=O)n1CCCC(=O)NCc1ccc(OC)cc1)OCO3` it is 82% (inactive).
The figure for `CCC(C(=O)Nc1nnc2n1CCS2)c1ccccc1` (centres undefined) is 66% (inactive); for `CCc1ccccc1NS(=O)(=O)c1ccc2[nH]cc(C(=O)N3CCCCC3)c(=O)c2c1` it is 127% (inactive); for `O=C(Nc1ccc(F)cc1)c1ccc(CN2CC(=O)N3CCCCC3C2=O)cc1` (centres undefined) it is -6% (active).
As for `Cc1nn2c(=O)cc(COC(=O)c3ccccc3NC(=O)C(C)C)nc2s1`, the survival was 74% (inactive).
With `Cc1ccc(NC(=O)Nc2ccc3nc(N4CCN(C)CC4)cc(C)c3c2)cc1C` the figure was 73% (inactive); with `CC(Nc1ccc(-c2nc(-c3ccncc3)no2)cc1[N+](=O)[O-])c1ccccc1` (centres undefined), 87% (inactive); with `Cc1ccc(NC(=O)C(=O)NCCc2csc3nc(-c4ccccc4C)nn23)cc1Cl`, 82% (inactive).
Consider `CCOc1ccc(-c2cn3c(n2)sc2cc(C(=O)NCCCN4CCCCC4)ccc23)cc1`, for which the survival was -1% (active).
For the compound `COc1ccc(N2CCN(C(CNC(=O)CC(C)C)c3ccc4c(c3)OCO4)CC2)cc1` (centres undefined), the survival is 83% (inactive).
With `O=C(NCCCN1CCN(c2cccc(Cl)c2)CC1)c1cnn(-c2ccc(F)cc2)c1-n1cccc1`, the survival was 0% (active).
Consider `COc1ccc2c(c1)CCc1c(C(=O)Nc3c(C)nn(Cc4ccc(Cl)cc4)c3C)noc1-2`, for which the survival was 64% (inactive).
For `Cc1ccc2nc(-c3cccc(NC(=O)c4ccc(Br)o4)c3)oc2c1`, the survival is 7% (active).
Turning to `COc1ccc(CCNc2nc(-c3ccc(C)cc3)cc(C(F)F)n2)cc1OC`, the survival is 100% (inactive).
With `CCOC(=O)c1c(NC(=O)CCCOc2ccc(C(C)(C)C)cc2)sc2c1CCC2` the figure was 7% (active); with `Cc1ccc(CCNC(=O)CCSCc2ccccc2Cl)cc1`, -3% (active).
On to `CCOc1ccc(NC(=O)NCCc2c(C)nn(C)c2C)cc1`, for which the survival was 60% (inactive).
As for `O=C(Nc1cccc(C(=O)N2CCCCC2)c1)c1nsc2ccccc12`, the survival is 65% (inactive).
Take `CCc1ccc(NC(=O)CC2C(=O)N(c3cccc(C)c3)C(=O)N2CCC(C)C)cc1` (centres undefined): the survival is 72% (inactive).
With `O=C(CSc1nnc2[nH]c(=O)cc(-c3ccccc3)n12)Nc1ccc(F)cc1F`, the survival was 94% (inactive).
Turning to `COc1ccc(-c2c3c(=O)n(C)c(=O)n(C)c3c3n2-c2ccccc2NC3c2ccc(OC)cc2)cc1` (centres undefined), the survival was 8% (active).
As to `CCCCNC(=O)CSc1nc2ccccc2nc1Cc1ccc(C)cc1`, the survival is 72% (inactive).
With `CCc1ccc(NC(=O)Cn2c(=O)n(CCC(=O)NCCc3ccc(OC)c(OC)c3)c(=O)c3ccccc32)cc1` the figure was 102% (inactive); with `CCc1ccc(NC(=O)C(CC)n2nnc(C(=O)OC)c2C(=O)OC)cc1` (centres undefined), -1% (active).
For the compound `Cc1ccc(Sc2c(C)nn(C(=O)COc3ccc(F)cc3)c2C)cc1`, the survival is 85% (inactive).
With `CCN1c2ccccc2-c2nc(SCC(=O)NCc3ccccc3)ncc2S1(=O)=O`, the survival was 74% (inactive).
The figure for `Cc1ccc(Cl)cc1NCc1nnc2n1CCCCC2` is 75% (inactive); for `COc1ccc2c(CNC3CCCCCC3)c(C(=O)O)n(Cc3ccccc3F)c2c1` it is 89% (inactive); for `Oc1ccc(/C=C/c2nc(-c3ccccc3O)n(-c3ccccc3)n2)c(O)c1` it is -1% (active).
The figure for `COc1cccc(-c2cnc(NCc3ccccc3Cl)n2C)c1` is 70% (inactive); for `CC(=O)Nc1ccc(C(=O)N2CC(C)OC(C)C2)cc1` (centres undefined) it is 133% (inactive); for `CC1CCN(c2nc3ccccc3nc2SCC(=O)Nc2ccccc2C(C)C)CC1` it is -16% (active).
Consider `COc1ccc(-c2nc3nc(C)cc(N4CCN(c5cccc(C(F)(F)F)c5)CC4)n3n2)cc1`, for which the survival was 88% (inactive).
